Calls of active or inactive are those of the source. Unless noted, no rule for the calls is given here.
Columns and labels:
[1] = compound effects on lung adenocarcinoma cell viability – A549, calcein-AM fluorescence, 48 h, basal, profiling panel (AID 1162); conditions: higher = more signal; also: test concentration not given here
[2] = compound effects on differentiated 3T3-L1 adipocyte viability – cell-based, 3T3-L1 adipocytes, calcein-AM fluorescence, 48 h, basal, profiling panel (AID 1163); conditions: 3T3-L1 adipocytes viability, higher = more signal; also: test concentration not given here
[3] = compound effects on hepatocellular carcinoma cell viability – HepG2, calcein-AM fluorescence, 48 h, basal, profiling panel (AID 1164); conditions: higher = more signal; also: test concentration not given here
[4] = compound effects on multiple myeloma cell viability – MM1S, calcein-AM fluorescence, 48 h, basal, profiling panel (AID 1165); conditions: higher = more signal; also: test concentration not given here
[5] = calcein-AM signal in unstimulated myeloma cells – cell-based, calcein-AM fluorescence, 48 h, PK04 Diversity Set, profiling panel (AID 1166); conditions: RPMI8226 myeloma viability, higher = more signal;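 also: cells grown under basal conditions without added stimulus; test concentration not given here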
[6] = JC-1 mitochondrial signal, unstimulated HepG2 cells – cell-based, JC-1 fluorescence, 24 h, 100 nL compound, profiling panel (AID 1167); conditions: HepG2 mitochondrial potential, higher = more signal; also: test concentration not given here
[7] = JC-1 mitochondrial signal, unstimulated adipocytes – cell-based, JC-1 fluorescence, 3T3-L1 adipocytes, 24 h, 100 nL compound, profiling panel (AID 1168); conditions: JC-1 mitochondrial fluorescence, higher = more signal, called active from +8 up or from −8 down; also: test concentration not given here
[8] = JC-1 mitochondrial signal, unstimulated myeloma cells – cell-based, JC-1 fluorescence, RPMI8226, 24 h, 100 nL compound, profiling panel (AID 1169); conditions: JC-1 mitochondrial potential fluorescence, higher = more signal; also: test concentration not given here
[9] = JC-1 mitochondrial signal, unstimulated MM1S myeloma – cell-based, JC-1 fluorescence, 24 h, 100 nL compound, profiling panel (AID 1170); conditions: MM1S mitochondrial potential, higher = more signal; also: test concentration not given here
[10] = resazurin metabolic signal in A549 cells – cell-based, resazurin fluorescence, 24 h, PK04 Diversity Set, profiling panel (AID 1171); conditions: A549 viability, higher = more signal, called active from +8 up or from −8 down; also: test concentration not given here
[11] = resazurin metabolic signal in HepG2 cells – cell-based, resazurin fluorescence, 24 h, PK04 Diversity Set, profiling panel (AID 1172); conditions: HepG2 viability, higher = more signal; also: test concentration not given here
[12] = budding yeast growth changes without added modifier – OD600, strain BY4716, 24 h, basal condition, primary screen (AID 1173); conditions: S. cerevisiae BY4716 growth, OD600, 24 h; higher = more signal, called active from +8 up or from −8 down
[13] = viability profiling in MM1S myeloma cells – cell-based, resazurin fluorescence, basal, 24 h, PK04 Diversity Set, profiling panel (AID 1174); conditions: higher = more signal, called active from +8 up or from −8 down; also: test concentration not given here
[14] = molecular target: Dihydroorotate dehydrogenase (quinone), mitochondrial (Plasmodium falciparum (isolate 3D7)) (UniProt Q08210); experiment: inhibition of P. falciparum DHODH – biochemical, C-terminal His tag, absorbance 600 nm, primary screen (AID 1175); conditions: PfDHODH enzyme, DCIP absorbance 600 nm; higher = more signal, called active from +8 up or from −8 down;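 also: recombinant parasite enzyme with a five histidine tag at its C terminus; test concentration not given here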
[15] = inhibition of PAO1 biofilm formation – strain PAO1, LB-PBS medium, absorbance 600 nm, primary screen (AID 1176); also: test concentration not given here; conditions: P. aeruginosa PAO1 growth/biofilm, A600, 12 h; higher = more signal
[16] = growth modulation of vineyard yeast isolate – strain RM11-1a, OD600, basal, 24 h, primary screen (AID 1177);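 also: cultures grown under basal conditions with no added stressor; test concentration not given here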; conditions: S. cerevisiae RM11-1a growth, OD600, 24 h; higher = more signal, called active from +8 up or from −8 down
[17] = growth of efflux-deficient E. coli DRC39 – strain DRC39, OD650, 24 h, E. coli filamentation inducers, primary screen (AID 1178);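 also: growth measured as culture turbidity by optical density at 650 nm; test concentration not given here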; conditions: E. coli DRC39 acrAB, higher = more signal, called active from +8 up or from −8 down
[18] = growth of efflux-deficient E. coli DRC39 – strain DRC39, OD650, 48 h, E. coli filamentation inducers, primary screen (AID 1179);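 also: screen aims at cell division blockers that make cells filament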; conditions: E. coli DRC39 delta-acrAB growth, higher = more signal, called active from +8 up or from −8 down
[19] = viability profiling in RPMI8226 myeloma cells – cell-based, resazurin fluorescence, basal, 24 h, PK04 Diversity Set, profiling panel (AID 1180); conditions: higher = more signal;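 also: RPMI8826 multiple myeloma cell line at 5000 cells per well; test concentration not given here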
[20] = molecular target: E3 ubiquitin-protein ligase XIAP (Homo sapiens) (UniProt P98170); experiment: small molecules binding XIAP protein – biophysical, small-molecule microarray, fluorescence 635 nm, primary screen (AID 1181); conditions: higher = more signal;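 also: score merges 667 nm emission and signal to noise over triplicate slides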
E3 ubiquitin-protein ligase XIAP (Homo sapiens), sequence (P98170 whole entry, looked up): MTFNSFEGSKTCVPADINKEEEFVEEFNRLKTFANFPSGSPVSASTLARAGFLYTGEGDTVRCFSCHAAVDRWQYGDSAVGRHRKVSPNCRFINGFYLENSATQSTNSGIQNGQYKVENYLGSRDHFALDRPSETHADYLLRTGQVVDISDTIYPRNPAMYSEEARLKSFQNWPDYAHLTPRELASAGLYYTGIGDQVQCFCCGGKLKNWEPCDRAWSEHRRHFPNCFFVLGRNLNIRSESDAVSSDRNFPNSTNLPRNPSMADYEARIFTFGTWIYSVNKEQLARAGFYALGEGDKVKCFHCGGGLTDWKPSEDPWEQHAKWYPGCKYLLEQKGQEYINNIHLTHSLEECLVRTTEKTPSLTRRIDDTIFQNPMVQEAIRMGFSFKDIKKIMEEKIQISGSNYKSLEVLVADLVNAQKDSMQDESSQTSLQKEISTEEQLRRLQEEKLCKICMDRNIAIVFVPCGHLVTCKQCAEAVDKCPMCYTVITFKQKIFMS

Dihydroorotate dehydrogenase (quinone), mitochondrial (Plasmodium falciparum (isolate 3D7)), sequence (Q08210 whole entry, looked up): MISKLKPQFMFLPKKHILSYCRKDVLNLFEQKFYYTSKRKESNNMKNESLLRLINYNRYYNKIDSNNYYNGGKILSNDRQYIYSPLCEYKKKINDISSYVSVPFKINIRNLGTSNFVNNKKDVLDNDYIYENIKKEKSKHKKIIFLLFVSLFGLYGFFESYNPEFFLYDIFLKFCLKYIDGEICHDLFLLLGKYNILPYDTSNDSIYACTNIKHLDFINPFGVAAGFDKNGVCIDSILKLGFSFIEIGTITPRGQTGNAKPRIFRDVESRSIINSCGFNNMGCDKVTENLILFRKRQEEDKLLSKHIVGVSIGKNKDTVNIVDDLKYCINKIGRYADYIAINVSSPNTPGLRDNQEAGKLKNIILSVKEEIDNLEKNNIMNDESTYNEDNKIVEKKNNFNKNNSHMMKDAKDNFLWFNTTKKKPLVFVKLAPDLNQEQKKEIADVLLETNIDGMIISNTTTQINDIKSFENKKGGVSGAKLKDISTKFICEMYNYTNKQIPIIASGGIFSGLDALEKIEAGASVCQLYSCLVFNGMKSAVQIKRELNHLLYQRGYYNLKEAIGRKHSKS

Compound	z-score [1]	z-score [2]	z-score [3]	z-score [4]	z-score [5]	z-score [6]	z-score [7]	z-score [8]	z-score [9]	z-score [10]	z-score [11]	z-score [12]	z-score [13]	composite z-score [14]	z-score [15]	z-score [16]	z-score [17]	z-score [18]	z-score [19]	composite z-score [20]
CC(C)C[C@@H]1NC(=O)[C@@H]2C[C@H](C(=O)NCCCCCNC(=O)CS)[C@H](c3ccc(O)cc3)N2C1=O	0.161	2.21	-0.787	-0.263	-0.782	-0.63	-0.195 (inactive)	0.393	-1.1	0.16 (inactive)	0.432	-1.44 (inactive)	0.974 (inactive)	-0.24 (inactive)	2.91 (inactive)	-1.38 (inactive)	-0.692 (inactive)	-0.539 (inactive)	0.718	0.302
O=C(N1CCOCC1)[C@]1(CCS(=O)(=O)c2ccccc2)N=C(c2ccc(OCCCO)cc2)O[C@@H]1c1ccccc1	0.569	1.29	0.176	-0.345	-0.0091	1.43	1.14 (inactive)	-0.176	-0.424	0.54 (inactive)	0.945	1.14 (inactive)	0.564 (inactive)	2.06 (inactive)	-0.981 (inactive)	2.17 (inactive)	2.71 (inactive)	0.546 (inactive)	0.413	0.0379
O=C1NC(=O)C2C1C=CC(C(O)C(O)CO)N2Nc1ccccn1 (stereo not given)	0.159	-0.28	2.19	0.434	0.476	0.361	0.117 (inactive)	-0.627	0.123	-1.65 (inactive)	-0.908	0.802 (inactive)	-0.872 (inactive)	-0.683 (inactive)	1.11 (inactive)	-0.645 (inactive)	-0.0259 (inactive)	0.61 (inactive)	-0.885	-0.195
O=C1O[C@H](c2ccccc2)[C@H](c2ccccc2)N2[C@H]1[C@@H](C(=O)O)[C@]1(C(=O)Nc3ccccc31)[C@H]2c1ccc(OCCO)cc1	-0.29	1.11	-0.119	0.338	-2.44	-0.706	0.254 (inactive)	-0.295	0.0484	0.683 (inactive)	0.0019	-0.302 (inactive)	-0.0917 (inactive)	-0.652 (inactive)	0.0485 (inactive)	-0.785 (inactive)	-0.545 (inactive)	-0.858 (inactive)	1.16	0.18
CC(C)c1ccc(NN2C(C(O)C(C)c3ccccc3)C=CC3C(=O)N(c4ccccc4)C(=O)C32)cc1 (stereo not given)	-0.625	-0.856	-1.03	-1.1	-1.34	-2.13	-1.75 (inactive)	-0.628	-0.102	-0.868 (inactive)	-1.72	0.0145 (inactive)	-1.23 (inactive)	-0.259 (inactive)	1.22 (inactive)	0.208 (inactive)	-0.828 (inactive)	-0.764 (inactive)	-1.2	0.155
COc1ccc(-c2cc3c(c(CCc4ccccc4)n2)[Si](C(C)C)(C(C)C)O[C@H]3c2ccccc2)cn1	0.359	-0.724	1.27	-1.82	-2.55	-2.71	-0.904 (inactive)	-0.405	-0.622	0.996 (inactive)	-0.166	0.871 (inactive)	0.694 (inactive)	-0.575 (inactive)	0.726 (inactive)	0.868 (inactive)	-1.19 (inactive)	-0.893 (inactive)	-0.555	-0.12
CCc1cccc(NC(=O)O[C@H]2[C@H](OC(=O)Nc3ccccc3-c3ccccc3)[C@H](OC(=O)Nc3ccccc3-c3ccccc3)[C@@H](OC)O[C@@H]2CO)c1	-2.01	-0.228	-1.7	-1.62	-0.201	-0.812	-0.398 (inactive)	-0.841	-1	-0.684 (inactive)	0.235	0.371 (inactive)	-0.444 (inactive)	-0.371 (inactive)	0.537 (inactive)	2.19 (inactive)	-1.34 (inactive)	-1.66 (inactive)	-0.254	0.146
O=C1C[C@@](C(=O)NCC(F)(F)F)(c2ccc([N+](=O)[O-])cc2)[C@@H](c2ccc(CO)cc2I)N1CC12CC3CC(CC(C3)C1)C2	-2.05	0.463	-5.2	-3.84	-4.03	-0.436	2.16 (inactive)	-0.9	-2.17	-3.86 (inactive)	-4.52	-1.42 (inactive)	-7.22 (inactive)	-1.13 (inactive)	1.11 (inactive)	-0.355 (inactive)	0.213 (inactive)	1.29 (inactive)	-6.47	-0.0287
COCCOC(=O)N1C(=O)[C@@]2(c3cc(C#CC4=CCCCC4)ccc31)[C@H](c1ccc(O)cc1)N1[C@H](c3ccccc3)[C@H](c3ccccc3)OC(=O)[C@H]1[C@@H]2C(=O)N1CCc2cc(OC)c(OC)cc2C1	-0.565	-0.154	-0.493	0.0055	-1.33	0.0573	1.8 (inactive)	-1.11	-0.432	0.0836 (inactive)	0.291	0.0658 (inactive)	-0.671 (inactive)	-0.0425 (inactive)	0.902 (inactive)	0.432 (inactive)	-0.184 (inactive)	-0.119 (inactive)	-0.161	-0.0434

Reference: PubChem BioAssay
